JMJD2A Tudor: JMJD2A Tudor domain (human) inhibition; Potency, µM (titrated, usually from 114 µM), for the others: at the top dose activity change, negative = inhibition, hits mostly inhibitors; AID 504339; O75164; AlphaScreen JMJD2A-Tudor / H3K4me3 peptide binding; hit rate 4.4% among 390,000; also: % is scaled to controls: 0 for no effect and ±100 for the full control effect; nearly all actives have a fitted effect of over 50% in size
Target sequence (O75164 whole entry, looked up, the tested form may be a part): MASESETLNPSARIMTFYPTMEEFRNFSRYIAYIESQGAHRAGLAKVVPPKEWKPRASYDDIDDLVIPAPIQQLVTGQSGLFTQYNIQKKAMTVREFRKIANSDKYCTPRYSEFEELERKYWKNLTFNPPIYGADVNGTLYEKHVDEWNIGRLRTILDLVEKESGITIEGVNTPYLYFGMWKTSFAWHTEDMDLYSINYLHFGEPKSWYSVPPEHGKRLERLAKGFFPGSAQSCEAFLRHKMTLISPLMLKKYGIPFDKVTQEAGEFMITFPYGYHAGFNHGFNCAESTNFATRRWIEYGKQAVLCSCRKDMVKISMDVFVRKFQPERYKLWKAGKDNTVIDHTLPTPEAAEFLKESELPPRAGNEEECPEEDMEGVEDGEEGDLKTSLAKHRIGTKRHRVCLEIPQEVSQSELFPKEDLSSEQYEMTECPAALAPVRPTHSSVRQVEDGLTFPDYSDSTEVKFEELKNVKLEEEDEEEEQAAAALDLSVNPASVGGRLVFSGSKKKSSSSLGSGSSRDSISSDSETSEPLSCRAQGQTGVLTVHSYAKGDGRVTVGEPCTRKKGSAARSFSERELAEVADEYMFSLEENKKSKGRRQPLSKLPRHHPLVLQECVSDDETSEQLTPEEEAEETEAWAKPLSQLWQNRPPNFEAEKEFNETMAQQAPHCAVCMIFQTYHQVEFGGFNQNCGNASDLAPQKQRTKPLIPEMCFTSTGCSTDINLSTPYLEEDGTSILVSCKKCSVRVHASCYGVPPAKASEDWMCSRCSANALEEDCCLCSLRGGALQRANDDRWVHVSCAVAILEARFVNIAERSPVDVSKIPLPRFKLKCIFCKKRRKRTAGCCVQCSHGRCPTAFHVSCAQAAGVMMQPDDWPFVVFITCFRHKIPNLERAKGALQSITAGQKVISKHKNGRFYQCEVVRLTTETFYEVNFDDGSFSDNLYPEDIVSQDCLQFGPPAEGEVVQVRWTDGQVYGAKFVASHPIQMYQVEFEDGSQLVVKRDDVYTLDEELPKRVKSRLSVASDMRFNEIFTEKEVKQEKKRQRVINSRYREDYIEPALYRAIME
ALOX12 inh: blocks human arachidonate 12S-lipoxygenase. purified 12hLO, xylenol orange hydroperoxide absorbance. Potency, µM (highest dose often 108 µM), inactives show at the top dose activity change, negative = inhibition, most hits filed as inhibitors. hit rate 1.1% among 580,000; also: % is scaled to controls: 0 for no effect and ±100 for the full control effect
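Hydroperoxide product was detected by ferrous iron/xylenol orange as the 573 to 405 nm absorbance ratio. Arachidonic acid at 40 uM (final) was turned over for 30 min at room temperature by 150 nM human 12hLO, pH 7.0 Hepes buffer, after 15 min compound preincubation.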
HP1b chromo inh: inhibitors of HP1-beta chromodomain binding to methylated histone tails | AlphaScreen HP1-beta / biotin-H3K9me3 peptide binding | Potency, µM (series often up to 114 µM), without a hit: top-dose activity change, negative = inhibition, actives largely listed as inhibitors | hit rate 0.56% among 390,000; also: nearly all actives have a fitted effect of over 70% in size
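Compound inhibition of the preformed complex between 50 nM HP1-beta and 50 nM biotinylated H3K9me3 peptide was read by AlphaScreen. Buffer was PBS pH 7.4 with 0.01% Tween-20. Incubations ran 30 min at room temperature, with 10 ug/mL donor/acceptor beads.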
BAZ2B block: BAZ2B (human) inhibition; hit rate 4.4% among 360,000; AlphaScreen BAZ2B-H3K14Ac peptide displacement; Q9UIF8; Potency, µM (titrated, usually from 114 µM), for the others: at the highest dose activity change, negative = inhibition, most hits filed as inhibitors; also: % is scaled to controls: 0 for no effect and ±100 for the full control effect; nearly all actives have a fitted effect of over 60% in size
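AlphaScreen displacement: compounds (up to 110uM) incubated 30 min at room temperature with a preformed 50 nM BAZ2B/50 nM biotinylated H3K14Ac peptide complex in PBS pH 7.4 with Tween-20. Donor and acceptor beads at 10 ug/mL final added, 20 min light-protected before reading.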
G9a block: G9a (human) methyltransferase inhibition | Q96KQ7 | G9a H3K9 monomethylation, AlphaScreen, 2 h | Potency, µM (doses to about 102 µM), inactives show at the top dose activity, negative = inhibition, usual class: inhibitors | hit rate 8.8% among 350,000; also: % is scaled to controls: 0 for no effect and ±100 for the full control effect; nearly all actives have a fitted effect of over 75% in size
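Compounds were preincubated with 20 nM G9a for 15 min, after which biotinylated H3K9 peptide (500 nM) and SAM (20 uM) started a 2 h room-temperature reaction. Monomethylated product was quantified by antibody-based AlphaScreen chemiluminescence.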
Sfp inh: Sfp phosphopantetheinyl transferase inhibition | Biochemical Sfp PPTase activity, qHTS | Q9F4F7 | Potency, µM, for inactives: largest response in the series, negative = inhibition, actives largely listed as inhibitors | hit rate 3.5% among 310,000;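 also: the enzyme is Sfp with the accession as filed and its product quenches rhodamine fluorescence; 0% = enzyme reaction without inhibitor and -100% = no enzyme wells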
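Step 1, compound plus 15 nM Sfp-PPTase, 15 min, room temperature. Step 2, add rhodamine-CoA (5 uM) and BHQ-2-YbbR (12.5 uM). Step 3, read 525/598 nm fluorescence at 0 and 30 min.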
* marks the source's active call; other numbers are inactive results; [ ] = remark or other dose. Sampled rows, rich in hits. Any-hit rate of the full collection: about 8.7%. Calls follow the shape of the dose curve; as a rule, active = well fitted curve in the direction sought with a large enough effect; inconclusive = small, poorly fitted or top-dose-only effect, or another doubt; inactive = no such curve, though single readings can be large; an effect the other way counts as inactive or inconclusive. Potency is read from the fitted curve at half-maximal effect.

Results for COc1cc(/C=C2/C(=N)N3C(=NC2=O)SN=C3S(=O)(=O)C(C)C)ccc1OC(=O)c1ccco1 ?
JMJD2A Tudor: -31%; ALOX12 inh: inconclusive; HP1b chromo inh: -7%[57 µM]; BAZ2B block: 56µM*; G9a block: 40µM*; Sfp inh: -2%

Results for O=C(N=Nc1c(O)n(Cc2ccccc2)c2ccccc12)c1ccncc1 ?
JMJD2A Tudor: -26%; ALOX12 inh: 11%; HP1b chromo inh: 13%; BAZ2B block: 35µM*; Sfp inh: -16%

What do the screens show for `Cn1cnc2c1c(=O)n(CCCN1CCC(C(N)=O)CC1)c(=O)n2C`?
ALOX12 inh: 2%

What do the screens show for `COc1ccc(NC(=O)c2c(OC)cccc2OC)c(OC)c1`?
JMJD2A Tudor: 56µM*; ALOX12 inh: 6%; HP1b chromo inh: inconclusive; BAZ2B block: 50µM*; G9a block: inconclusive; Sfp inh: 2%

How did Cc1nc(N(C)C2CCCCC2)ncc1C(C)NC(=O)C1(CO)CC1 (stereo not drawn) do in these assays?
ALOX12 inh: 96%

How did CN(C(=O)c1ccc(NC(=O)C2CCCCC2)cc1)c1ccccc1 do in these assays?
ALOX12 inh: -9%

Results for Cn1c(=O)n(C)c2cc(NC(=O)CCc3ccccc3)c(Br)cc21 ?
JMJD2A Tudor: -3%; ALOX12 inh: 4%; HP1b chromo inh: 30%; BAZ2B block: 50µM*; Sfp inh: inconclusive

What do the screens show for `CCN(CCNC(=O)CN1CCN(Cc2ccc(Cl)cc2)C1=O)c1ccccc1`?
JMJD2A Tudor: -25%; ALOX12 inh: 0%; HP1b chromo inh: -12%; BAZ2B block: inconclusive; G9a block: 11µM*; Sfp inh: -6%

How did COCCNc1nc(N)nc2c1CCN(C(=O)c1cscn1)CC2 do in these assays?
ALOX12 inh: 69%

Results for CCOc1ccc(C(=O)/C=C/c2ccccc2)cc1 ?
ALOX12 inh: -23%

Results for COc1ccccc1/C=C/C(=C1/C(=O)N(c2ccccc2)N=C1C)c1ccc(C)cc1 ?
JMJD2A Tudor: 2.8µM*; ALOX12 inh: -27%; HP1b chromo inh: 2.5µM*; BAZ2B block: 2.8µM*; G9a block: inconclusive; Sfp inh: 6%

Results for COc1ccccc1-n1c(-c2cccnc2)n[nH]c1=S ?
JMJD2A Tudor: 4.5µM*; ALOX12 inh: inconclusive; HP1b chromo inh: 16%; BAZ2B block: 12%; G9a block: 3.2µM*; Sfp inh: 50µM*

What do the screens show for `CCc1c(C)nc(N2CCOCC2)[nH]c1=O`?
JMJD2A Tudor: -11%; ALOX12 inh: -7%; HP1b chromo inh: 3%; BAZ2B block: -7%; G9a block: -2%[59 µM]; Sfp inh: -5%

Results for COCCCN1C(=O)C(=O)/C(=C(/O)c2ccccc2)C1c1ccc(N(C)C)cc1 (stereo not drawn) ?
JMJD2A Tudor: inconclusive; ALOX12 inh: inconclusive; HP1b chromo inh: 7%; BAZ2B block: inconclusive; G9a block: 45µM*; Sfp inh: -3%

Results for O=C(Cc1ccccc1)Nc1ccccc1N1CCOCC1 ?
JMJD2A Tudor: 4%; ALOX12 inh: 0%; HP1b chromo inh: 48%; BAZ2B block: -7%; G9a block: 0%[0.0925 µM]; Sfp inh: 4%

Results for CCOC(=O)Cc1csc(NC(=O)c2sc3nc4ccc(CC)cc4cc3c2N)n1 ?
JMJD2A Tudor: -30%; ALOX12 inh: -18%[57.4 µM]; HP1b chromo inh: 19%; BAZ2B block: -2%; G9a block: -44%; Sfp inh: -15%

How did Cc1ccc(C)n1-c1c(C(=O)NCCCN2CCN(c3ccc(F)cc3)CC2)sc2ncccc12 do in these assays?
JMJD2A Tudor: 50µM*; ALOX12 inh: -18%; HP1b chromo inh: -3%[57 µM]; BAZ2B block: inconclusive; G9a block: -45%[59 µM]

What do the screens show for `CCCS(=O)(=O)N1CCC2(CC1)c1[nH]c3ccccc3c1CCN2C`?
ALOX12 inh: 17%

What do the screens show for `Cc1ccc2c(c1)S/C(=C/c1ccc[n+](C)c1)N2CCO`?
JMJD2A Tudor: 25µM*; ALOX12 inh: 0%; HP1b chromo inh: 9%; BAZ2B block: -35%; G9a block: 14µM*; Sfp inh: -7%

What do the screens show for `Cc1cccc(C(=O)N2CCCC(c3nc(-c4ccc(C)o4)no3)C2)c1` (stereo not drawn)?
JMJD2A Tudor: -24%; ALOX12 inh: -20%; HP1b chromo inh: -10%; BAZ2B block: inconclusive; G9a block: inconclusive; Sfp inh: -13%

Results for COc1ccc2oc(C(=O)NCc3cc(OC)c(OC)cc3OC)c(C)c2c1 ?
JMJD2A Tudor: 35µM*; ALOX12 inh: 11%; HP1b chromo inh: inconclusive; BAZ2B block: inconclusive; G9a block: inconclusive; Sfp inh: -8%

Results for COc1cc(NC(=S)NC2CC(C)(C)NC(C)(C)C2)cc(OC)c1 ?
JMJD2A Tudor: 1%; ALOX12 inh: -15%; HP1b chromo inh: 26%; BAZ2B block: -8%; G9a block: 24%[12.7 µM]; Sfp inh: 20%

Results for COc1ccc2c(c1)O[C@@H](c1ccc3c(c1)OCO3)[C@H](OC(=O)Nc1ccc(C)c(Br)c1)C2=O ?
Sfp inh: 1%

How did OCC1(CO)COC2(CCCC2)N1 do in these assays?
JMJD2A Tudor: 16µM*; ALOX12 inh: 6%; HP1b chromo inh: -6%; BAZ2B block: 4%; G9a block: -5%[12.7 µM]; Sfp inh: 2%

How did N#CC1=C(N)NC(SCC(=O)c2ccc(Br)cc2)=C(C#N)C12CCCCC2 do in these assays?
JMJD2A Tudor: inconclusive; ALOX12 inh: -10%; HP1b chromo inh: inconclusive; BAZ2B block: inconclusive; G9a block: 40µM*; Sfp inh: 5%

How did c1ccc(COc2ccc(CNCc3cccs3)cc2)cc1 do in these assays?
JMJD2A Tudor: 17%; ALOX12 inh: inconclusive; HP1b chromo inh: 50%; BAZ2B block: 44%; G9a block: 14%; Sfp inh: 56µM*

What do the screens show for `CN(Cc1cc(=O)n2ccsc2n1)Cc1nc2ccccc2c(=O)[nH]1`?
JMJD2A Tudor: -15%; ALOX12 inh: 37%; HP1b chromo inh: 40%; G9a block: inconclusive; Sfp inh: 4.5µM*

How did COc1ccc(N2Cc3cccc(C(=O)NCc4cccc(Cl)c4)c3C2=O)cc1 do in these assays?
ALOX12 inh: 1%

How did Cc1cccc(CN2CCCC(O)(CNCc3ncccc3C)C2=O)c1 (stereo not drawn) do in these assays?
ALOX12 inh: 89%

Screening results (PubChem)
